Assay outcomes: PubChem BioAssay, The Scripps Research Institute Molecular Screening Center
MOR-DOR inv ag – mu-delta opioid heterodimer inverse agonism | P35372+P41143 | cell-based MOR-DOR heterodimer luminescence | inhibition, % at 9.3 µM | 0.21% of 340,000 active | AID 504357; in the data active means inhibition above about 22%, passing the limit was not always enough
Target sequence (P35372 whole entry, looked up): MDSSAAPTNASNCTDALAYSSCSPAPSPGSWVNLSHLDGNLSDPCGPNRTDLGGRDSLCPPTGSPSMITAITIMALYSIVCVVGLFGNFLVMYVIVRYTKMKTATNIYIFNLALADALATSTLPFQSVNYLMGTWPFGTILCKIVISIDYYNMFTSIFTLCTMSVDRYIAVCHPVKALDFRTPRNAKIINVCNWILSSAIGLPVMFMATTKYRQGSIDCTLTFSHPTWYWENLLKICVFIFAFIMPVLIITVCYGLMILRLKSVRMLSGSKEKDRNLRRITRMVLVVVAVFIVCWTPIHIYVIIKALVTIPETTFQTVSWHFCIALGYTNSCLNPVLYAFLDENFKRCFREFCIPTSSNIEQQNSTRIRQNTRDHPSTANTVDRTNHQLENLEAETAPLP
Target sequence (P41143 whole entry, looked up): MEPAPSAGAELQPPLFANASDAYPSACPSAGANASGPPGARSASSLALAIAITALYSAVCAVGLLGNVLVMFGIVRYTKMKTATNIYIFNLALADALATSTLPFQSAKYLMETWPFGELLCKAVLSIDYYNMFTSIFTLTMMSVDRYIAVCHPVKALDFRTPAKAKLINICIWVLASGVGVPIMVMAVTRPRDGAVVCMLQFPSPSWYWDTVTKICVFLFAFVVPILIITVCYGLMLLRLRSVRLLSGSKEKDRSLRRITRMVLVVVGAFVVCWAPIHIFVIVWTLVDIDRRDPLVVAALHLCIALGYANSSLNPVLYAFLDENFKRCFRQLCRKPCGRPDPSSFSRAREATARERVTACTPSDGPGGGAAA
HTR5A ag – HTR5A agonism, opioid heterodimer counter-screen; activation, % at 9.3 µM; HTR5A agonist assay, luminescence, cell-based; 0.61% of 340,000 active; P47898; AID 504692; in the data active means activation mostly above about 9.5%, no sharp cut-off; inactive means mostly below about 7.6%
MOR-DOR ag – agonists of human mu-delta opioid receptor heterodimerization; P35372+P41143; cells, OPRM1-OPRD1 heterodimerization, luminescence; activation, % at 9.3 µM; 0.3% of 340,000 active; AID 504326; in the data active means activation above about 18%
HTR5A inv ctr – inverse agonist of human HTR5A in OPRM1-OPRD1 counter-screen. P47898. 0.083% of 340,000 active. HTR5A cell line, luminescence, inverse agonism. inhibition, % at 9.3 µM; in the data active means inhibition mostly above about 23%, no sharp cut-off; inactive means mostly below about 18%
Hits are given with their value; i = inactive. Shown are actives, neighbours in structure and some others; about 1.1% of the full set was active somewhere.

SMILES | MOR-DOR inv ag | HTR5A ag | MOR-DOR ag | HTR5A inv ctr
O=C(COC(=O)CCN1C(=O)c2ccccc2C1=O)Nc1ccccc1[N+](=O)[O-] | i | 10.6 | i | i
CCOc1ccc(-c2c(C(=O)N/N=C/C3CCCCC3)nnn2-c2nonc2N)cc1 | i | i | i | i
CCCCCCCCCCOC(=O)Cn1c(COc2cccc(C)c2)[n+](C)c2ccccc21 | i | 13 | i | i
CCC(C)NC(=O)c1ccc(Cl)c(S(=O)(=O)Nc2ccccc2N2CCOCC2)c1 (stereo not drawn) | i | i | i | i
Cc1ccc(S(=O)(=O)N(CC(=O)NCCSc2ccccn2)c2ccc(C)c(C)c2)cc1 | i | i | i | i
CCCc1nc(C)cc(N2CCN(c3ccccc3)CC2)n1 | i | 9.6 | i | i
Cc1ccc(N2CCN(CC(O)COC3CCCCC3)CC2)cc1 (stereo not drawn) | i | 10 | i | i
CCCCOC(=O)Cn1c(=O)n(CC(=O)OCCCC)c2ccccc21 | i | i | i | i
Cc1cc(CNC(=O)COc2ccc(F)cc2)c2ccccc2n1 | i | 11.2 | i | i
C/C(CC(=O)Nc1ccc(C)c(Cl)c1)=N\NC(=O)Cc1ccccc1 | i | 12 | i | i
O=C1COC(c2ccccc2)C2CCCCN12 (stereo not drawn) | i | i | i | i
O=C(NCCc1c[nH]c2ccccc12)C(F)(F)F | i | 14 | i | i
O=C(CC1C(=O)NCCN1Cc1cccc(F)c1F)NCCCC1CCCC1 (stereo not drawn) | i | i | i | i
Cc1ccc2nc(-c3ccccc3)cc(C(=O)N3CCN(S(=O)(=O)c4c(C)noc4C)CC3)c2c1 | i | i | i | i
CCOc1ccc(S(=O)(=O)N/N=C(\C)c2ccc(OC)cc2OC)cc1 | i | i | i | i
O=C(Nc1cccnc1)c1cc(-c2cccc(Br)c2)nc2ccccc12 | i | 13 | i | i
CCOC(=O)c1c(SCCN2CCCC2)n(-c2ccccc2)c(=S)n(-c2ccccc2)c1=O | 58 | i | i | i
O=C(CN1C(=O)NC2(CCCC2)C1=O)Nc1nc2ccccc2[nH]1 | i | i | i | i
CC(C)(CNS(=O)(=O)c1ccc2ccccc2c1)N1CCOCC1 | i | i | i | i
C=CCNC(=O)c1onc(CSc2ccc(F)c(F)c2)c1C(=O)NCC=C | i | 13 | i | i
Cc1c(C(=O)NCCC2=CCCCC2)sc2ncnc(N3CCCCC3C)c12 (stereo not drawn) | i | 11 | i | i
COc1ccc(C(=O)OCC(=O)c2ccc(S(=O)(=O)N3CCCCC3)cc2)c(OC)c1 | i | i | i | i
O=c1oc(-c2cccs2)nc2ccccc12 | i | 14 | i | i
CC(=O)N(c1ccccc1)C1CCCC1 | i | i | i | i
Cc1ccc(Nc2c(-c3ccccn3)nc3cccc(C)n23)cc1 | 34 | i | i | i
SMILES | MOR-DOR inv ag | HTR5A ag | MOR-DOR ag | HTR5A inv ctr
CCCC(c1nnnn1Cc1cccs1)N1CCN(C)CC1 (stereo not drawn) | i | i | i | i
Cc1c(C(=O)OC2CCCC2)[nH]c2c1C(=O)CC(c1ccco1)C2 (stereo not drawn) | i | 10 | i | i
Cc1ccc(-n2c(=O)[nH]c3c(C(N)=O)nc(-c4ccc(C)o4)nc32)cc1 | i | 11 | i | i
CCOC(=O)c1cnn(-c2ccccc2)c1NC(=O)CN1CCOCC1 | i | 13 | i | i
CN(Cc1cccnc1)C(=O)c1cc(S(=O)(=O)Nc2ccccc2F)ccc1Cl | i | i | i | i
O=C(Nc1cccc(C(F)(F)F)c1)c1sc(Cl)nc1C(F)(F)F | i | 9.4 | i | i
CN(C)S(=O)(=O)c1cccc(NC(=O)CSc2nc3c(cc2C#N)C(=O)CC(C)(C)C3)c1 | i | 13.5 | i | i
CSCCC(NC(=O)c1ccco1)C(=O)NCC1CCCCC1 (stereo not drawn) | i | i | i | i
FC(F)(F)c1cnc(NNC(=S)Nc2ccc(Cl)cc2)c(Cl)c1 | 49 | i | i | 49
CCOC(=O)c1c(C)sc2c1N(C(=O)CCl)c1cc(Cl)ccc1S2 | i | 19 | 36 | i
O=C(CN1CCN(CC(=O)Nc2ccc(F)cc2)CC1)NCC1(N2CCOCC2)CCCCC1 | i | i | i | i
Cc1ccc(S(=O)(=O)Nc2ccc(NC(=O)Nc3cccc(C(F)(F)F)c3)cc2)cc1 | i | 21 | 28 | i
CC(C)(C)NC(=O)NC(=O)COC(=O)CNS(=O)(=O)c1ccc(Br)cc1Cl | i | i | i | i
